# Screen size: about 310,000 compounds; about 14,000 (4.5%) showed an effect of 50% or more. Effects have a minus sign here. Many of the other results were omitted from the sample, so strong results are more common in it than they were.
# Molecular target: human ether-à-go-go-related gene (hERG) potassium channel (human, UniProt Q12809)
# Experiment: primary screen, population patch clamp on CHO cells stably expressing hERG; higher = less effect of the substance
# 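Further: peak tail current of the secondary pulse compared with the same well before compound.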
# Sequence of human ether-à-go-go-related gene (hERG) potassium channel (Q12809 whole entry, looked up): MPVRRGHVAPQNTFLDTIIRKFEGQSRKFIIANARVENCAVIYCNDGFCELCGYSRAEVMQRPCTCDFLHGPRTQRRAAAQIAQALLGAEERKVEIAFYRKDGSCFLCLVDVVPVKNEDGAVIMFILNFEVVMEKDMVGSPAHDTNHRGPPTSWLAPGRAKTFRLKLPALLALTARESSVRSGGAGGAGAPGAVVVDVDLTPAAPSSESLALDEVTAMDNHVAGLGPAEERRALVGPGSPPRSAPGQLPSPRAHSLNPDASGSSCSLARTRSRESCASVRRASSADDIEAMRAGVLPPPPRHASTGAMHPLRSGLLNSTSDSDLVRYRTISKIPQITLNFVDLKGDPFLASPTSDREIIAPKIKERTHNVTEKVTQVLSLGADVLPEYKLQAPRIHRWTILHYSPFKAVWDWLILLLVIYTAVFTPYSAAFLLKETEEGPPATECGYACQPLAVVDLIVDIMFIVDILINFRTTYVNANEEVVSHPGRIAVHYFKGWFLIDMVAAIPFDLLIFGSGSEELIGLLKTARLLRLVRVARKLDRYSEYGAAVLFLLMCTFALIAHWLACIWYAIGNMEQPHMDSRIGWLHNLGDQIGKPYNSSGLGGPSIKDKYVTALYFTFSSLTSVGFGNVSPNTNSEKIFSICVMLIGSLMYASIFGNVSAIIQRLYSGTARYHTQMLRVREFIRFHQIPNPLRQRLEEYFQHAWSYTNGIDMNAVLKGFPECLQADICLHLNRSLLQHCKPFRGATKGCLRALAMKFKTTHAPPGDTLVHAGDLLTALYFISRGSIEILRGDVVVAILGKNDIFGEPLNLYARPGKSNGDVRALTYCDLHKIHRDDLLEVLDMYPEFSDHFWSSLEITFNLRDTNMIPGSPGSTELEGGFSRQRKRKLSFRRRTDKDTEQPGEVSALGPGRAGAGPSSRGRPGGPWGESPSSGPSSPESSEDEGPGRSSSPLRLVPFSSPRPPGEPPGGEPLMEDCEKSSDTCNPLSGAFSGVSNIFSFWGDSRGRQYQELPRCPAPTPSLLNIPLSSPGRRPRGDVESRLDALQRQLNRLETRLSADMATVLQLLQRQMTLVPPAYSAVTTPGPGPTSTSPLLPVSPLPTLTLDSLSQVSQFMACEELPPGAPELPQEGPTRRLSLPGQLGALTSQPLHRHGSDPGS
row,SMILES,"hERG current change (%, negative = inhibition) at 10uM"
1,N/C(Cc1ccc(Cl)cc1)=N\OC(=O)Cc1ccc([N+](=O)[O-])cc1,-4.32%
2,CCS(=O)(=O)NCC(c1cccnc1)N1CCN(c2ccccc2)CC1 (stereo not shown),-28.1%
3,CC(C)(C)c1cc(NC(=O)c2cccc([N+](=O)[O-])c2)no1,3.8%
4,COC(=O)[C@H](CCSC)NC(=O)Nc1ccc(C)cc1,11.6%
5,CN(Cc1ccccc1)C(=O)COC(=O)c1ccccc1Nc1ccccc1,13%
6,CCn1c(SCC(=O)N/N=C/C(C)=C/c2ccco2)nnc1-c1ccccc1,-55.1%
7,Cc1ccc(Cc2c(C)nc3nc(SCC(=O)NCCCN4CCCCCC4)nn3c2C)cc1,-54.8%
8,COc1ccc2nc(NCCCNC(=O)c3cc(OC)c(OC)c(OC)c3)c(C#N)cc2c1,-11%
9,O=C(O)CCS(=O)(=O)c1cc(Br)cc2c1N(C(=O)C1CC1)CC2,9.39%
10,CCCCCCn1c(CN2CCCCC2)nc2c1c(=O)n(C)c(=O)n2C,-35.7%
11,O=C(O)C1C2CCC(O2)C1C(=O)Nc1ccc(F)c(F)c1 (stereo not shown),26.5%
12,CCS(=O)(=O)NCC(c1cccnc1)N1CCN(c2ccccc2F)CC1 (stereo not shown),-3.19%
13,CC(CSc1nnnn1-c1ccccc1)Cn1c(N2CCN(C)CC2)nc2c1c(=O)[nH]c(=O)n2C (stereo not shown),-43.6%
14,COc1ccc(CCNC(=O)c2coc3ccccc3c2=O)cc1OC,-4.09%
15,O=C(CCn1nc(-c2ccc(Cl)cc2)ccc1=O)N1CCN(c2ccc(F)cc2)CC1,-52.9%
16,COc1ccc2nc(SCC(N)=O)[nH]c2c1,-2.83%
17,Cc1cc(=O)oc2cc(OCC(=O)OC(C)C(=O)NC3CCCC3)ccc12 (stereo not shown),2.63%
18,CCCC(c1nnnn1Cc1cccs1)N1CCN(c2nc3ccccc3s2)CC1 (stereo not shown),-22.4%
19,N#Cc1ccc(C(=O)CN2CCN(c3ccccc3)CC2)cc1,-42.8%
20,COc1ccc(-c2ccc(C(=O)C3CC3)cc2)cc1,14.7%
21,CC1CCc2c(nc3sc4c(c3c2N)CCCC4)C1 (stereo not shown),-11.5%
22,CCCOc1ccccc1/C=C1\SC(N2CCCCC2)=NC1=O,-12.3%

row,SMILES,"hERG current change (%, negative = inhibition) at 10uM"
1,CCOC(=O)Nc1ccc(S(=O)(=O)N2CCOCC2)cc1,6.38%
2,CC(C)(CNc1ccc([N+](=O)[O-])cc1Cl)CNS(C)(=O)=O,-1.02%
3,COc1cc(CCC(=O)N2CCN(c3ccc([N+](=O)[O-])cc3)CC2)cc(OC)c1OC,-78.4%
4,C=CCN(CC=C)C(=O)C1CC(=O)N(c2ccc(Br)cc2)C1 (stereo not shown),-59.2%
5,COc1ccc(NC(=O)CCN2CCN(c3ccc(F)cc3)CC2)cc1,-33%
6,CCC(C)(C)C1CCc2c(sc(NC(=O)c3ccccc3C(=O)O)c2C#N)C1 (stereo not shown),10.3%
7,COCCN1CCN(C(=O)c2cc(COc3ccc(F)cc3Cl)on2)CC1,-3.91%
8,Cn1c(N2CCN(C(=O)NC34CC5CC(CC(C5)C3)C4)CC2)nc2ccccc21,23.2%
9,COc1ccc(C(c2nnnn2CCc2ccccc2)N2CCN(C3CCCC3)CC2)cc1.Cl (stereo not shown),-68%
10,COc1cc(OC)cc(C(=O)N2CCC(N3CCN(c4ccccc4)CC3)CC2)c1,-26.9%
11,Cc1cc(C)cc(N(CC(=O)N2CCC(C)CC2)S(C)(=O)=O)c1,-38.6%
12,COc1ccc(CNC(=O)c2oc3ccc(S(=O)(=O)N4CCOCC4)cc3c2C)cc1,7.71%
13,CN(C)C(=O)NC(Nc1cccc([N+](=O)[O-])c1)C(Cl)(Cl)Cl (stereo not shown),-27.1%
14,CC(=NCC1CCCO1)C1=C(O)CC(C)(C)CC1=O (stereo not shown),-5.04%
15,Cc1ccsc1-c1nc(CN2C[C@@H](C)O[C@@H](C)C2)c(C)o1,17.5%
16,O=[N+]([O-])c1ccc(Oc2cccc3cccnc23)c(Cl)c1,-15.4%
17,COc1cc2[nH]c(C(=O)N3CCN(c4ccc(F)cc4)CC3)cc2c(OC)c1OC,17.9%
18,CCOc1ccc(OCCOCCN2CCc3ccccc3C2)cc1,-74.8%
19,CC1CCN(S(=O)(=O)c2ccc3c(c2)N(CC(=O)NCCCN2C(C)CCCC2C)C(=O)CO3)CC1 (stereo not shown),17.3%
20,CC(=O)Nc1ccc(NS(=O)(=O)c2cc(Cl)ccc2Cl)cc1,-14.8%
21,CCc1ccc(N(C(=O)c2csnn2)C(C(=O)NC2CCCC2)c2cccnc2)cc1 (stereo not shown),-24.9%

# From PMC4336329 (PLoS ONE, 2015)
